Compound activity as filed in PubChem BioAssay.
The list is not random: actives were taken first. Their share in the collection is about 7.8%.
VACV mCherry inh: qHTS for Stage-Specific Inhibitors of Vaccinia Orthopoxvirus: mCherry Reporter Primary qHTS. Vaccinia virus mCherry reporter infection, fluorescence. Potency, µM (top dose mostly 36.5 µM), usual class: inhibitors. hit rate 0.63% among 310,000. AID 720579, 2013; calls by dose curve; tested in A549 cells; note: nearly all actives have a fitted effect of over 35% in size
Lassa entry inh: qHTS for Inhibitors of binding or entry into cells for Lassa Virus; Lassa virus pseudotype entry inhibition, cell reporter; Potency, µM (titrated, usually from 37.9 µM), actives largely listed as inhibitors; hit rate 1.2% among 300,000; calls by dose curve; tested in HEK293 cells; note: nearly all actives have a fitted effect of over 50% in size
Vaccinia Venus: qHTS for Stage-Specific Inhibitors of Vaccinia Orthopoxvirus: Venus Reporter Primary qHTS; Vaccinia virus Venus reporter expression, fluorescence; Potency, µM (highest dose often 36.5 µM), usual class: inhibitors; hit rate 0.46% among 330,000; AID 720580, 2013; calls by dose curve; tested in A549 cells; note: nearly all actives have a fitted effect of over 30% in size
HCMV inh: qHTS Assay for inhibitors of the human cytomegalovirus (HCMV); HFF cells, HCMV-luciferase reporter, 72 h; active compounds read low; activity change, negative = inhibition, % at 57.5 µM; hit rate 4.5% among 410,000; AID 1259415, 2018; in the data active = activity change below about -60%; inconclusive = no clear call, values can overlap the other calls; inactive = above about -39%
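Luciferase read-out from HCMV-luciferase-infected HFFs (MOI 1 PFU/cell) 72 h post infection at 37C; compounds added after 16 h cell attachment; activity normalized between buffer-only basal and Salinomycin (10uM) inhibitor controls.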
HCV inhibitor: qHTS Assay for Inhibitors of Hepatitis C Virus (HCV); AID 651820, 2012; Huh7.5.1 HCVcc-Cre infection, luciferase reporter, 44 h; Potency, µM (highest dose often 41.8 µM), most hits filed as inhibitors; hit rate 3.4% among 340,000; active = well fitted inhibition curve with a large enough effect; inconclusive = small, poorly fitted or top-dose-only effect, or another doubt; inactive = no such curve, though single readings can be large or run the other way
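1,000 cells/well; 4 h culture; + compound; + HCVcc-Cre (~0.5 moi); 44 h; luciferase substrate, RT 15 min; read 15 sec.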
Marburg entry inh: qHTS for inhibitors of binding or entry into cells for Marburg Virus | Marburg virus pseudotyped entry inhibition, cell reporter | Potency, µM (doses to about 37.8 µM), most hits filed as inhibitors | hit rate 1.8% among 300,000 | AID 540276, 2011; calls by dose curve; tested in HEK293 cells
Hits are given with their value; - = inactive; ? = inconclusive; . = no result shown; ! = not active in a repeat; [ ] = dose if it differs, or a comment.

SMILES | VACV mCherry inh | Lassa entry inh | Vaccinia Venus | HCMV inh | HCV inhibitor | Marburg entry inh
COC(=O)[C@H](CCSC)NC(=O)Cn1cc(C)c(=O)[nH]c1=O | - | . | - | - | 0.501µM | .
COc1ccc(-c2nc3nc(C)cc(Nc4cccc(C(F)(F)F)c4)n3n2)cc1 | - | - | - | - | . | -
COc1cc(-c2nnc(SCC(=O)N(C)C3CCCCC3)o2)cc(OC)c1OC | - | - | - | - | . | -
Cc1ccc(C(=O)NCCSc2c[nH]c3ccccc23)cc1C | - | - | - | - | . | ?
CC(=O)c1cccc(NC(=O)c2ccc(Cl)c(S(=O)(=O)N3CCOCC3)c2)c1 | - | - | - | - | . | .
COc1cccc(OCCSc2nc3ccccc3n2CC(=O)N2CCCCC2)c1 | - | - | - | - | . | -
O=C(C1CC1)N1CCC(Oc2cccc(C(=O)N3CCCCC3CCO)c2)CC1 (configuration not stated) | . | . | . | - | - | .
Cc1ccc(C)c(N2CCN(C(=O)c3cnn(-c4ccccc4Cl)c3C3CCN(C(=O)OC(C)(C)C)CC3)CC2)c1 | - | ? | ? | - | . | .
Cc1cc(OCC(=O)N(Cc2ccc(N(C)C)cc2)CC2CCCO2)ccc1Cl (configuration not stated) | - | ? | - | - | . | -
OC(CCCN1CCCCC1)(c1ccccc1)c1ccc(C(F)(F)F)cc1 (configuration not stated) | ? | - | - | - | 11µM | ?
COc1ccc(C=CC2=C[C@]3(C)C[C@]2(C)[C@H](c2ccc(OC)cc2)CC3=O)cc1 | . | . | . | . | . | -
C#CCOCCOCCOCCNc1nc(N2CCN(C(=O)CCCCCCCCCCNC(=O)Cn3cc(C[C@@H](C)O)nn3)CC2)nc(N2CCN(C(=O)CCCCCCCCCCNC(=O)[C@@H](CCC(=O)O)n3cc(CCCCCN)nn3)CC2)n1 | ? | . | - | - | - | .
O=C(CCN1C(=O)C2CC=CCC2C1=O)N1CCN(C2=NCCCC2)CC1 (configuration not stated) | . | . | . | . | . | -
O=C1C(c2ccc(F)cc2)N(CCc2ccc(Cl)cc2)C(=O)CN1C1CCCCCC1 (configuration not stated) | - | - | - | -81.9 | . | .
COc1ccc(CC(=O)Nc2ccc(-c3cn4cccc(C)c4n3)cc2)cc1OC | . | - | ? | - | 10µM | ?
O=C1N(Cc2cccc(Cl)c2)C[C@@H]2C[C@@H](c3cccc4ncccc34)N3CCC[C@@]123 | - | ? | - | - | 11µM | ?
COc1ccc(/C=C(\NC(=O)c2ccccc2)C(=O)NNC(=O)CCN2CCOCC2)cc1 | . | . | . | ? | - | .
COc1cccc(-c2cc3nc4c(c(NCC(C)(C)CN(C)C)n3n2)CCCC4)c1 | ? | ? | - | -69 | ? | ?
COc1ccc(-c2noc(C3CCCN(C(=O)c4ccccc4)C3)n2)cc1 (configuration not stated) | -[7.34 µM] | . | -[7.34 µM] | - | ? | .
CS(=O)(=O)c1ccc(C(=O)OCC(=O)NC(=O)C2CCCCC2)cc1[N+](=O)[O-] | . | ? | . | -77 | - | ?
Cc1ccc(CNC(=O)c2c(Nc3ccccc3C)sc(C(=O)c3ccc(F)cc3)c2N)cc1 | 11.2µM | ? | ? | -75.5 | . | .
O=C(Nc1ccc(CSc2ccccc2)cc1)c1ccco1 | . | . | . | -83.6 | - | .
COc1ccc(C2c3ccc4ccccc4c3Oc3ncn(CCN(C)C)c(=N)c32)cc1 (configuration not stated) | ? | ? | ? | -99 | 2.8µM | 8.9µM
CCOc1ncccc1C(=O)OCC(=O)Nc1ccc(-c2nc3ccc(C)cc3s2)cc1 | ? | ? | ? | - | - | 13µM
CC(/C=N/NC(=O)c1ccccc1F)c1ccccc1 (configuration not stated) | . | . | . | - | - | .
SMILES | VACV mCherry inh | Lassa entry inh | Vaccinia Venus | HCMV inh | HCV inhibitor | Marburg entry inh
O=C(c1ccccc1)c1nn(-c2ccc(Cl)cc2)c(=O)cc1C(F)(F)F | ? | 11.2µM | - | -104.5 | 6.31µM | 8.91µM
O=C(NCc1ccccc1Cl)c1ccc2c(c1)NC(=O)C(CS(=O)(=O)Cc1ccc(Cl)cc1)N2 (configuration not stated) | - | - | - | - | . | .
COc1cccc(-c2nnc(SCC(=O)N(C)c3ccccc3)o2)c1 | - | - | - | - | . | -
COC(=O)c1ccc2nc(-c3ccc(OC)c(OC)c3)c(Cc3ccccc3C(F)(F)F)n2c1 | . | . | . | - | . | .
COC(=O)C1=C(c2ccc(Cl)c(C(F)(F)F)c2)C[C@@H]2CC[C@H]1N2C(=O)N1CCOCC1 | - | . | ? | ? | ? | .
CCOC(=O)CC1CCCCN1C(=O)c1ccc2oc(CCc3ccccc3)nc2c1 (configuration not stated) | . | . | . | - | 10µM | .
CCn1cc(C(=O)N2CCN(c3cc(Cl)ccc3C)CC2)c(=O)c2cc(S(=O)(=O)N3CCOCC3)ccc21 | - | - | - | - | . | -
O=C(NC1CCc2ccccc21)c1cc(COc2ccc(F)cc2F)on1 (configuration not stated) | - | - | - | - | ? | ?
CCN(CC)CCC(=O)Nc1ccc2c(c1)N(C(=O)CN(CC)CC)c1ccccc1CC2 | . | ? | - | - | ? | 6.3µM
O=C1NCCN1C(=O)N1CCC[C@@H]1c1noc2cc3ccccc3cc12 | . | . | . | - | . | .
CC(=O)c1ccc(N2CCN(c3ncnc4onc(-c5ccc(Cl)cc5)c34)CC2)cc1 | - | ? | - | - | . | -
Cc1ccccc1/C=C/C(=O)c1ccc([N+](=O)[O-])o1 | ? | . | ? | -103 | ? | .
O=C(CCc1ccccc1)Nc1ccc(NC(=O)c2ccco2)cc1 | - | ? | - | - | - | -
Cc1onc(-c2c(Cl)cccc2Cl)c1C(=O)N[C@@H]1C(=O)N2[C@@H]1SC(C)(C)[C@@H]2C(=O)O | - | . | - | - | 0.5µM! | .
COc1ccc(N(CC(=O)Nc2ccc(OC)cc2OC)S(=O)(=O)c2ccccc2)cc1 | - | ? | ? | -64.6 | ? | ?
CCOC(=O)Cc1c(C)c2ccc(N(CC)CC)cc2oc1=O | - | - | - | - | 10µM | -
CCOC(=O)N1CCN(C(=O)c2cc(COc3ccc(F)cc3F)on2)CC1 | - | - | - | - | - | ?
COc1ccc(N(CC(=O)NC2CC3CCC2C3)S(=O)(=O)c2ccc(C)c([N+](=O)[O-])c2)cc1 (configuration not stated) | ? | - | - | - | 2.8µM | ?
Nc1nc(F)nc2c1ncn2[C@@H]1O[C@H](CO)[C@@H](O)[C@@H]1O | 3.16µM | ? | 7.08µM | . | - | -
CCOc1ccc2c(c1)sc1nc(=O)n(-c3ccc(Cl)c(Cl)c3)c(=O)n12 | - | - | - | - | . | -
O=C1C2CC=CCC2C(=O)N1SC(Cl)(Cl)Cl (configuration not stated) | . | . | . | -74 | . | .
Cc1cccc(-c2nc(Cn3c(SCc4cc(C)ccc4C)nc4ccncc43)c(C)o2)c1 | - | - | - | - | . | -
CCc1ccc(NC(=O)C2CCCN2S(=O)(=O)c2ccc3c(c2)CCCC(=O)N3)cc1 (configuration not stated) | - | - | - | - | . | .
O=S(=O)(c1ccc(Cl)s1)N1CCN(C/C=C/c2ccccc2)CC1 | . | 23.1µM | . | - | - | ?
Cc1cccc(Oc2ccc3c(c2)Oc2ccccc2NC3=O)c1 | - | - | - | - | . | -
COc1ccc2c(c1)c1nnc(SCC(=O)N3C(C)CCCC3C)nc1n2C (configuration not stated) | . | - | . | - | 8.91µM | ?
COc1cc(/C=C/C(=O)OCC(=O)c2c(N)n(C)c(=O)n(C)c2=O)ccc1OCC#N | - | ? | - | - | ? | 6.31µM
